Screening data from PubChem BioAssay.
Most compounds without a hit are left out; they make up all but 19% or so of the library.
TDP1 cell CPT = qHTS for Inhibitors of human tyrosyl-DNA phosphodiesterase 1 (TDP1): qHTS in cells in presence of CPT | Potency, µM (doses to about 46.2 µM), without a hit: at the highest dose activity change, negative = growth inhibition, hits mostly inhibitors | 420,000 compounds, 12% hits | AID 686979, 2013 | chicken DT40 Tdp1-/-;hTDP1 cells + 20 nM CPT, ATP luminescence, 48 h; note: potency is the fitted concentration of half-maximal effect; nearly all actives have a fitted effect of over 55% in size
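Chicken DT40 Tdp1-/- cells stably complemented with human TDP1 were seeded at 400 cells/well in medium containing 20 nM camptothecin, exposed to pin-transferred compounds, and grown at 37 °C for at least 48 hr. Viability was read as ATP luminescence.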
TDP1 cell noCPT = qHTS for Inhibitors of human tyrosyl-DNA phosphodiesterase 1 (TDP1): qHTS in cells in absence of CPT; Potency, µM (top dose mostly 46.2 µM), for the others: at the highest dose activity change, negative = growth inhibition, hits mostly inhibitors; DT40 Tdp1-/- hTDP1 cells, no CPT, ATP luminescence, 48 h; 420,000 compounds, 15% hits; AID 686978, 2013; note: potency is the fitted concentration of half-maximal effect; nearly all actives have a fitted effect of over 55% in size
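Luminescent ATP content (CellTiter-Glo) served as the growth readout. Knockout chicken DT40 cells expressing human TDP1 were exposed to compounds without camptothecin for a minimum 48 hr at 37 °C.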
uPA surface inh = qHTS for Inhibitors of Cell Surface uPA Generation | cell surface uPA generation assay, qHTS | Potency, µM (series often up to 38.3 µM), for inactives: at the top dose activity change, negative = inhibition, hits mostly inhibitors | 330,000 compounds, 0.31% hits | AID 540303, 2011; active = well fitted inhibition curve with a large enough effect; inconclusive = small, poorly fitted or top-dose-only effect; inactive = no such curve, though single readings can be large or run the other way; tested in mouse RAW 264.7 cells; note: potency is the fitted concentration of half-maximal effect; nearly all actives have a fitted effect of over 55% in size
HT1080-NT tox = qHTS for induction of synthetic lethality in tumor cells producing 2HG: qHTS for the HT-1080-NT fibrosarcoma cell line | HT-1080-NT fibrosarcoma viability, CellTiter-Glo ATP luminescence, 48 h | Potency, µM (highest dose often 46.1 µM), inactives show at the top dose activity, negative = less viability, actives largely listed as cytotoxic | 360,000 compounds, 1.6% hits;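 note: NT is the 2HG producing partner of a matched IDH1 knockdown line; potency is the fitted concentration of half-maximal effect; 0% = DMSO-treated cells and -100% = media-only wells without cells; nearly all actives have a fitted effect of over 55% in size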
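HT-1080-NT fibrosarcoma cells (2HG-overproducing), 750 cells/well in RPMI with 5% FBS, dosed after 2 h and incubated 48 h at 37C. CellTiter-Glo luminescence normalized to DMSO and no-cell wells; concentration-response curves fitted and classed.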
HT1080 IDH1KD tx = qHTS for induction of synthetic lethality in tumor cells producing 2HG: qHTS for the HT-1080-IDH1KD cell line; HT-1080 IDH1 knockdown viability, ATP luminescence, 48 h; Potency, µM (titrated, usually from 46.1 µM), without a hit: at the highest dose activity, negative = toxicity, actives largely listed as cytotoxic; 360,000 compounds, 2% hits;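 note: potency is the fitted concentration of half-maximal effect; 0% = DMSO wells and -100% = cell-free medium wells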
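IDH1KD HT-1080 cells, 750/well, RPMI + 5% FBS; compound pinned after 2 h settling; 48 h, 37 °C; CellTiter-Glo luminescence; % activity normalised to DMSO and no-cell wells; curves fitted, classed by r2 and efficacy.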
IL-1B inflam inh = qHTS for Inhibitors of Inflammasome Signaling: IL-1-beta AlphaLISA Primary Screen; 360,000 compounds, 4.7% hits; activity change, % at 57.5 µM; THP-1 LPS/ATP IL-1B secretion, AlphaLISA, 16 h; stronger effect = lower value; AID 743279, 2014; in the data active = activity change below about -50%; inconclusive = mostly about -30% to -49%
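Secreted IL-1B measured by AlphaLISA bead assay after 16 h compound exposure of THP-1 cells; compounds (final up to 57.5 uM) added 1 h before LPS (250 ng/mL) and ATP (1.25 mM) stimulation; lower signal means less secretion.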
Starred values were filed as active, the others as inactive; ? = inconclusive; . = no result shown; [ ] = remark or other dose. Unless noted, calls come from the whole dose curve; as a rule, active = well fitted curve in the direction sought with a large enough effect; inconclusive = small, poorly fitted or top-dose-only effect, or another doubt; inactive = no such curve, though single readings can be large; an effect the other way counts as inactive or inconclusive. Unless noted, % is set by controls: 0 for no effect and ±100 for the full control effect.

SMILES	TDP1 cell CPT	TDP1 cell noCPT	uPA surface inh	HT1080-NT tox	HT1080 IDH1KD tx	IL-1B inflam inh
Cc1cc(N2CCN(C(=O)/C=C/C(=O)O)CC2)c2ccccc2n1	1%	-2%	-1%	0%	-1%	10
Cc1ccc([C@@]2(OC(=O)c3ccccc3)C(=O)N(C(=O)OC(C)(C)C)c3ccccc32)cc1	-23%	-25%	.	21%	8%	61
O=C(CSc1ncc(-c2ccccc2)[nH]1)Nc1cccc(Br)c1	23µM*	?	.	.	.	.
O=C(Nc1cccc(Cl)c1)Nc1ccccc1C(=O)NCc1ccco1	18µM*	18µM*	-8%	-22%	?	-53*
Cc1ccc2nc(-c3ccc(NC(=O)C(C)N4C(=O)c5ccccc5C4=O)cc3)sc2c1 (configuration not stated)	0%	-5%	-3%	17%	16%	16
Cc1cc(Nc2cccc(F)c2)nc(-c2ccccc2O)n1	?	?	-7%	?	?	-61*
O=C(c1cn(-c2ccccc2)nc1-c1cccs1)N1CCOCC1	-12%	-15%	1%	-3%	-8%	-5
Cc1ccsc1CN(Cc1ccco1)C(=O)c1ccc(Cl)cc1	16µM*	13µM*	.	.	.	.
CCCOC(=O)C1=C(C)NC(=O)NC1c1cc2c(cc1Br)OCO2 (configuration not stated)	-3%	-15%	-6%	-21%	-1%	0
COc1ccccc1-c1cc(C(F)(F)F)nc(S(=O)(=O)CCCC(=O)N2CCCCC2C)n1 (configuration not stated)	4.1µM*	4.1µM*	-5%	?	23µM*	-97*
COc1ccc(-c2[nH]nc3oc(=O)c(CCO)c(C)c23)cc1	13%	-19%	-3%	-2%	1%	-84*
CCOc1ccc(CCN2C(=O)C(=O)N([C@@H](CC(C)C)CN3CCC[C@@H]3CN3C(=O)C(=O)NC[C@@H]3Cc3ccccc3)C[C@@H]2CC(C)C)cc1	?	23µM*	?	?	?	?
COC(=O)C1=C(C)NC(=O)NC1c1ccccc1Cl (configuration not stated)	7%	8%	7%	-5%	-4%	-9
CN(C(=O)c1cnn(-c2ncc3c(n2)-c2ccccc2CCC3)c1C1CC1)C1CCOC1 (configuration not stated)	7%	-19%	.	.	.	.
O=C(NC(=S)Nc1ccc(Cl)cn1)c1cc([N+](=O)[O-])ccc1N1CCOCC1	-3%	4%	-2%	-5%	3%	-1
Nc1ccn([C@@H]2O[C@H](C(=O)NCc3ccc4c(c3)OCO4)[C@@H](O)[C@H]2O)c(=O)n1	2%	-13%	.	-5%	-2%	-18
COc1ccc(-c2ccc([C@H]3[C@@H]4C=CCC[C@@]4(C)C(=O)N3Cc3ccccc3)c(F)c2)cc1	?	?	?	?	?	-22
CCn1cc(/C=N/N=C2\CCC3C4CCc5cc(O)ccc5C4CC[C@]23C)c(C)n1 (some centres not stated)	16µM*	21µM*	-5%	-19%	-2%[9.24 µM]	0
CSCCC(NC(=O)COc1ccccc1)C(=O)N1CCN(c2ccccc2F)CC1 (configuration not stated)	15µM*	23µM*	8%	9%	-1%	0
Cc1ccccc1-c1cncnc1NCc1cccnc1	17%	-22%	.	.	.	.
Cc1ccc(CN2CCc3nc(Nc4ccc5c(c4)OCCO5)ncc3C2)cc1	?	21µM*	.	.	.	.
COc1ccccc1CNC(=O)c1oc2ccc3c(c2c1C)C(=O)CC(C)(C)O3	?	16µM*	.	.	.	.
CC[C@H](C)Cc1cn([C@@H](CCCCNC(=O)OC(C)(C)C)C(=O)NCCCCCCCCCCC(=O)N2CCN(C(=O)OC(C)(C)C)CC2)nn1	?	16µM*	16%	-2%	-3%	7
